The results in this text go back to article PMC4552634, “A New Set of Chemical Starting Points with Plasmodium falciparum Transmission-Blocking Potential for Antimalarial Drug Discovery” (PLoS ONE, 2015).

Each structure is given as a SMILES string. About 3,200 (25%) of roughly 13,000 compounds showed an effect of 50% or more. This is one part of the list.

Usually % Inhibition stands for the change of the read-out against control, counted positive when it falls.

The experiment concerns P. falciparum stage V gametocytes. Also noted: BacTiter-Glo ATP luminescence viability of purified stage V gametocytes in 384-well plates, per cent inhibition versus DMSO. The settings on record: 48 h, 5 µM; inhibitor.
Consider `CN1CC[C@@H](Oc2cc(C(=O)NCc3ccc(Cl)c(Cl)c3)ccc2C(F)(F)F)C1` [TCMDC-136228], for which the “% Inhibition” value was 28.38%. For the compound `Cc1cc(NC(=O)c2coc3cc(F)c(N4CC(C)N(C)C(C)C4)cc23)ccc1-n1ccnc1` (centres unmarked) [TCMDC-141394], the “% Inhibition” value came out at 18.23%. Then `CCc1c[nH]c2c(N(c3ccccc3)S(C)(=O)=O)cc(C(=O)N[C@@H](Cc3ccccc3)[C@H](O)CNC(C)(C)CCCC(C)C)cc12` [TCMDC-135319], with 124.7%. `c1cncc(CCNCc2cccc(-c3csc(-c4nc5ccccc5[nH]4)c3)c2)c1` [TCMDC-132878]: the “% Inhibition” value is on record as -19.07%. The value for `CN1CCN(CCCNCc2cccc(Nc3nccc(Nc4ccc(Oc5ccccc5)cc4)n3)c2)CC1` [TCMDC-138616] was 109.5%; that for `Nc1cc(C(F)(F)F)ccc1Cl` [TCMDC-123950] was 13.58%. Turning to `Cc1ccc(C(=O)Nc2ccc(Nc3ccnc4cc(-c5ccccn5)ccc34)cc2O)cc1` [TCMDC-138205], the “% Inhibition” value is given as 115.7%.

For `CS(=O)(=O)c1ccc(CCNCc2ccc(-c3ccc(CN(C(=O)c4ccc(Cl)nc4)C4CCN(Cc5ccccc5)CC4)cc3)nc2)cc1` [TCMDC-141519], the “% Inhibition” value is given as 96.79%. `COc1ccccc1N1CCN(Cc2c(NC(C)=O)sc(C)c2C)CC1` [TCMDC-124501]: the “% Inhibition” value is -13.75%. Then `O=C(Nc1cccc(-c2ccc(-c3nc4ccc(F)cc4[nH]3)cc2)c1)c1csnn1` [TCMDC-136900], with -0.6993%; and `CC(CN(C)C)C(=O)Nc1cccc(-c2ccc(-c3nc4ccccc4[nH]3)cc2)c1` (centres unmarked) [TCMDC-137107], with -47.86%. Then `CCCSc1nc2c(c(=O)n1Cc1ccco1)C1(CCCCC1)Cc1ccccc1-2` [TCMDC-123897], with -0.1623%. Then `Cc1nc2ccc(-c3nc4ccc(N)cc4[nH]3)cc2[nH]1` [TCMDC-123723], with -56.67%. Take `COCCNC(=O)C(CNC(=O)c1ccc2c(c1)OCO2)NC(=O)c1ccc(-c2ccccc2)cc1` (centres unmarked) [TCMDC-140308]: the “% Inhibition” value is -7.15%.

Turning to `COc1ccccc1CCNc1nc(C)cc(N[C@@H](CC(C)C)C(=O)Nc2ccccc2)n1` [TCMDC-134808], the “% Inhibition” value was 19.68%. In the case of `CCO[C@H]1CN[C@H](C#Cc2cc3c(Nc4ccc(OCc5cccc(F)c5)c(Cl)c4)ncnc3s2)C1` [TCMDC-135170], the “% Inhibition” value is 22.02%. Consider `CC(C)(C)c1ccc(CN2CCC(NC(=O)c3ccc(-c4ccccc4F)s3)CC2)cc1` [TCMDC-134349], for which the “% Inhibition” value was 3.235%. `CC(=O)CSC(C=Cc1ccc(N(C)C)cc1)=Nc1ccccc1` [TCMDC-137558]: the “% Inhibition” value was -4.21%.

For `NCC1CCCN1Cc1cccc(-c2cccc(-c3nc4ccc(F)cc4[nH]3)c2)c1` (centres unmarked) [TCMDC-133001], the “% Inhibition” value came to 98.63%. The value for `CS(=O)(=O)Nc1ccc(-c2cnc3[nH]cc(-c4ccc(C(=O)O)cc4)c3c2)cc1` [TCMDC-136306] was 30.86%. With `CCOC(=O)C1=C(C)N=c2sc(=Cc3cc(Cl)ccc3O)c(=O)n2C1c1ccc2c(c1)OCO2` (stereo not drawn) [TCMDC-124113], the “% Inhibition” value came out at 66.04%. Then `CN(Cc1ccccc1)C(=O)c1nn(CCCN2CCC(N3CCCC3)CC2)cc1-c1ccc(Cl)c(Cl)c1` [TCMDC-141730], with 45.58%; and `COc1cccc(C(O)CNc2ccnc(Nc3ccc(Cl)cc3)n2)c1` (centres unmarked) [TCMDC-136575], with 5.772%; and `Cc1cccc2[nH]c(-c3ccc(-c4cccc(CN5CCC(C(N)=O)CC5)c4)cc3)nc12` [TCMDC-132694], with -8.961%. For the compound `NCc1ccc(CNCc2cccc(-c3ccc(-c4nc5ccccc5[nH]4)cc3)c2)cc1` [TCMDC-132815], the “% Inhibition” value is 106.4%.

With `CN(C)C(CNC(=O)c1cc(-c2ccncc2)c(-c2cc3ccccc3[nH]2)o1)c1ccccc1` (centres unmarked) [TCMDC-135864], the “% Inhibition” value turned out to be 29.45%. Then `OC1(C(F)(F)F)CC(c2ccccc2)=NN1c1nncc(-c2ccccc2)n1` (stereo not drawn) [TCMDC-123864], with 70.72%; and `CCOc1ccccc1C=CC(=O)Nc1ccc2nc(N3CCN(C)CC3)cc(C)c2c1` [TCMDC-123801], with -1.147%; and `Cc1nc(Nc2ccc(F)cc2)nc(N2CCc3ccccc3[C@@H]2C)c1C` [TCMDC-141073], with -42.65%. In the case of `O=C(NCCN1CCCc2ccccc21)C1CCN(c2nc(-c3ccc(Cl)cc3)no2)CC1` [TCMDC-125165], the “% Inhibition” value is given as 5.616%. Then `O=C(N[C@@H](CC1CCCCC1)C(=O)NCc1cccc2ccccc12)c1ccc(O)c(-c2ccc(Cl)c(Cl)c2)c1` [TCMDC-140879], with 41.81%; and `Cc1[nH]c(C)c(-c2ccc(-c3ccc(F)cc3)cc2)c(=O)c1Cl` [TCMDC-137408], with -2.511%.

Consider `O=S(=O)(Nc1cccc(CCN2CCC(N3CCCCC3)CC2)c1)c1ccc(Oc2ccccc2)nc1` [TCMDC-134073], for which the “% Inhibition” value was found to be 14.52%. The value for `Cc1cccc2[nH]c(-c3ccc(-c4cccc(NC(=O)NCc5ccc(F)cc5)c4)cc3)nc12` [TCMDC-133303] was -66.9%; that for `Cc1cc(F)ccc1[C@H]1CNCCN1C(=O)N(C)C(C)(C)c1cc(C(F)(F)F)cc(C(F)(F)F)c1` [TCMDC-138568] was 62.57%.
